Source: PubChem BioAssay (NCI)
Compounds without any hit were thinned out: in the full panel of roughly 83,000, 20% have a hit.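 Activity criterion: percent growth below 10, measured after cells in 96-well plates were exposed to a single compound concentration for 48 hours.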 Active and inactive are the calls of the source.

The compounds below were run on 786-0 renal (assay: NCI-60 one-dose screen, 48 h (100 = growth as untreated, 0 = no growth, -100 = all killed)). Conditions: 10 µM unless noted.
In the case of `NC(=O)CC1C=CCC1` (stereo not given), the growth is reported as 96.5% (inactive).
In the case of `CC(=O)Nc1ccc(C=Nc2ccc3ccccc3c2)cc1`, the growth is reported as 106% (inactive).
For `O=[N+]([O-])c1ccc(O)c(-c2nc3ccccc3s2)c1`, the growth was 73.8% (inactive).
`CCOC(=O)c1nn(C2CCCCO2)c2ccc(NC(=O)Cn3nnc4ccccc43)cc12` (stereo not given) was tested, and the growth was 90.9% (inactive).
In the case of `COC(=O)c1cc2c(=O)[nH]cc3c2c(n1)CCC3`, the growth is reported as 101% (inactive).
`CCCCCn1c(C)cc(/C=C\c2ccc3cc(C)ccc3[n+]2C)c1C` was tested, and the growth was -76.7% (active).
In the case of `O=c1[nH]c2cc(Cl)c(Cl)cc2n2cc3ncccc3c12`, the growth is reported as 92.2% (inactive).
`c1nc(N2CCOCC2)c2[nH]ccc2n1` was tested, and the growth was 101% (inactive).
In the case of `CCCC[C@@H](C=O)NC(=O)[C@H](CC(C)C)NC(=O)[C@H](CC(C)C)NC(=O)OCc1ccccc1`, the growth is reported as -10% (active).
With `CNC(=O)c1cc(Oc2ccc3nc(NC(=O)c4ccc5ncccc5c4)sc3c2)ccn1` the growth was 98.4% (inactive).
For `CC(C)(C)OC(=O)N1C=C/C(=C\Cn2cc(-c3ccccc3)nn2)CC1`, the growth was 79.6% (inactive).
In the case of `CC[C@@H]1NC(=O)[C@@H]2CCCCN2C(=O)[C@@H]2CCCN2C(=O)[C@@H](NC(=O)[C@H](Cc2cc(F)cc(F)c2)NC(=O)Nc2ccc(C3CC3)cc2F)[C@H](C)OC(=O)[C@@H]2C[C@@H](C)CN2C1=O`, the growth is reported as 16.4% (inactive).
With `CCCSc1nc(N)nc2nc[nH]c12` the growth was 97.5% (inactive).
In the case of `O=C(Nc1ccc(F)cc1)c1ccccc1`, the growth is reported as 100% (inactive).
With `COc1ccc(-c2ccc(NNC(=O)c3ccc(F)cc3)nn2)cc1OC` the growth was 63.4% (inactive).
